This is an account of results in PubChem BioAssay (NCATS).

Unmarked numbers belong to inactive results. Entries that show only a call come without a potency. Calls of active or inactive are those of the source. Calls follow the shape of the dose curve; as a rule, active = well fitted inhibition curve with a large enough effect; inconclusive = small, poorly fitted or top-dose-only effect; inactive = flat fitted curve, though single readings scatter.

The test system of the experiment is Nanoluciferase (engineered Oplophorus gracilirostris luciferase). The experiment can be described thus: Primary Nanoluciferase (NLuc) qHTS assay for identification of artifact compounds. (AID 1845222). The note with it: NLuc-conditioned medium, Nano-Glo luminescence, 5 min; series mostly up to 54.1 µM. The source says: PI: Alexander Tropsha Ph.D.
UNC Eshelman School of Pharmacy
University of North Carolina, Chapel Hill, North Carolina
Hits from high-throughput screening (HTS) of chemical libraries are often false positives due to their interference with the assay detection technology. In response to this problem, we generated the largest publicly available library of chemical liabilities and developed a free webtool to predict HTS artifacts, both of which are described herein. More specifically, we generated, curated, and integrated HTS datasets for thiol reactivity, redox activity, and luciferase (firefly and nano) activity. Using these curated datasets, we developed and validated several Quantitative Structure-Interference Relationship (QSIR) models to predict nuisance behavior. […] These models were employed for virtual profiling of the National Center for Advancing Translational Science's (NCATS) in-house library, and 256 compounds for each assay were selected for the experimental validation of nuisance behavior. The BA for these external predictions ranged from 58 to 78% for compounds within the applicability domains of the models. […] The models developed in this study, along with aggregation models previously developed by our group (SCAM Detective) were implemented in "Liability Predictor," an online tool which may be used as part of chemical library design or for triaging HTS hits. Both the models and the curated datasets are publicly available at https://liability.mml.unc.edu/.
SEQUENCE No. (e.g., 1, 2, 3, etc.); […] (e.g., Cells, Incubation, Reagent, etc.); VALUE; DESCRIPTION.
1; Reagent; 2 uL; Nanoluciferase media.
2; Compounds and control; 16 nL; Kalypsis pin tool (Wako USA) equipped with a 1536-well pin head.
4; Reagent; 2 uL; Luciferase enzyme.
6; Detection; Luminescence, ViewLux microplate reader.
NOTES (numbers refer to Sequence numbers above)
1. Medium was collected from the culture flasks of NLuc-expressing S16 cells (80% confluent) prior to cell plating, filtered through a 0.22um filter, and frozen at -20C prior to use. Media was diluted (1:55) and 2 uL was dispensed into all wells of a 1536-well assay plate (solid-bottom white plate; Greiner Bio One, Monroe, NC).
2. A Wako Pin-tool (Wako Automation, Richmond, VA) was used to transfer 16 nL of compounds (consisting of 7-plates in qHTS format, final concentration range 18.3 nM to 114 uM) or control Cilnidipine (final concentration range 623 nM to 80 uM).
3. 15 min. incubation at room temperature protected from light.
4. 2 uL of NLuc substrate (1:100 in Nano-Glo luciferase buffer; Nano-Glo luminescence assay, Promega, Madison, WI) was dispensed for a final assay volume of 4 uL.
5. Plates were centrifuged (121xg, 15 seconds) and incubated for 5 minutes.
6. Samples were read for luminescence on a ViewLux CCD imager (PerkinElmer). Data were normalized to no-enzyme (0% activity) and no-inhibitor (DMSO; 100%) controls and the resulting percent inhibition data were fitted to a 4-parameter Hill equation using NCATS in-house software.
On to `COc1cc(/C=C/C(=O)O[C@H]2[C@H](O)[C@@H](CO)O[C@@]2(CO)O[C@H]2O[C@H](COC(=O)c3ccc(O)cc3)[C@@H](O)[C@H](O)[C@H]2O)cc(OC)c1OC`, for which the Potency result was “inactive”.

For the compound `OC[C@H]1O[C@@H](OC(CCCCc2ccc(O)cc2)CCc2ccc(O)cc2)[C@H](O[C@@H]2OC[C@](O)(CO)[C@H]2O)[C@@H](O)[C@@H]1O` (stereo not given in full), the Potency entry was “inactive”.

Consider `Cn1ccnc1CCOC(c1cc2nccc(C(=O)O)c2[nH]1)c1ccccc1Cl` (stereo not given), for which the Potency entry is “inactive”.

Turning to `Cc1c(N2C(=O)c3ccc(C(=O)O)cc3C2=O)c(=O)n(-c2ccccc2)n1C`, the Potency entry is “inactive”.

As for `C/C=C/C=C/C=C/C(=O)O[C@@H]1[C@@H](OC)C2=C(C(=O)N(C(C)C(=O)O)C2)[C@@]2(C)CCCC(C)(C)[C@H]12` (stereo not given in full), the Potency result is “inactive”.

Take `COC1CC(=O)CCC(C)OC(=O)CC1O` (stereo not given): the Potency result is “inactive”.

For `CC(=O)c1c(C)cc(O)cc1O[C@@H]1O[C@H](CO)[C@@H](O)[C@H](O)[C@H]1O`, the Potency entry is “inactive”.

`Cc1nnc(C(C)C)n1C1CC2CCC(C1)N2CC[C@H](NC(=O)C1CCC(F)(F)CC1)c1ccccc1` (stereo not given in full): the Potency entry was “inactive”.

Turning to `C/C=C/C1=CC2=C(CO1)C(=O)[C@](C)(O)[C@H](OC(=O)c1c(O)cc(OC)c(O)c1C)C2`, the Potency result is “inactive”.

Take `CC1(C)CC2C3=CCC4C5(C)CCC(OC6OC(CO)C(O)C(OC7OC(CO)C(O)C(OC8OC(CO)C(O)C(OC9OC(COC%10OC(CO)C(O)C(O)C%10O)C(O)C(O)C9O)C8O)C7O)C6O)C(C)(C)C5CCC4(C)C3(C)CCC2(C(=O)O)CC1O` (stereo not given): the activity, negative = inhibition was 0.268% [at 11.6 µM].

As to `COc1cc(NC(=O)c2ccccn2)ccc1Cl`, the Potency entry was “inactive”.

On to `CC(=O)OC1C=C(C(=O)O)C2(CO)CCC(C)C(C)(CCc3ccoc3)C2C1` (stereo not given), for which the Potency entry is “inactive”.

Take `CC(C)=CC/C=C(/C)[C@H]1CC[C@]2(C)[C@@H]1[C@H](O)CC1[C@@]3(C)CC[C@H](O)C(C)(C)[C@@H]3[C@@H](O[C@@H]3O[C@H](CO)[C@@H](O)[C@H](O)[C@H]3O[C@@H]3O[C@@H](C)[C@H](O)[C@@H](O)[C@H]3O)C[C@]12C` (stereo not given in full): the Potency result was “inactive”.

As to `CC1(C)C(=O)N2c3ccccc3[C@]3(CC(n4cnc5ccccc5c4=O)C(=O)O3)[C@H]2N1O` (stereo not given in full), the Potency result was “inactive”.

As to `NCCCC[C@H](NC(=O)[C@@H]1Cc2ccccc2CN1C(=O)CCC(=O)c1ccccc1)C(=O)NCC(c1ccccc1)c1ccccc1`, the Potency result is “inactive”.

Take `N#Cc1ccnc(N2C(=O)CC[C@H]2C(=O)N(c2cncc(F)c2)[C@H](C(=O)NC2CC(F)(F)C2)c2ccccc2Cl)c1`: the Potency result is “inactive”.

For the compound `C=C(C)[C@H]1C[C@@H](O)C(=C)CC[C@@H](O)C(=C)[C@@H](O)C1`, the Potency entry is “inactive”.

Consider `CN(C)C/C=C/C(=O)Nc1ccc(C(=O)Nc2cccc(Nc3ncc(Cl)c(-c4c[nH]c5ccccc45)n3)c2)cc1`, for which the Potency result was “inactive”.

On to `CC(C)=CCc1ccc(Oc2c(O)cc(C)cc2CO)c(C(=O)O)c1O`, for which the Potency result is “inactive”.

Turning to `Cc1c(CN(C)C(=O)/C=C/c2cnc3c(c2)CCC(=O)N3)oc2ccccc12`, the Potency result is “inactive”.

Turning to `C=C1CCC2C(C)(C(=O)O)CC(O)CC2(C)C1CC/C(C)=C/C(=O)O` (stereo not given), the Potency entry is “inactive”.

For the compound `OC[C@H]1O[C@@H](Oc2cc(O)cc(-c3cc4ccc(O)cc4o3)c2)[C@H](O)[C@@H](O)[C@@H]1O`, the Potency entry is “inactive”.

As to `CC12CCC3c4ccc(O)cc4CCC3C1CCC2OC1OC(C(=O)O)C(O)C(O)C1O` (stereo not given), the Potency result was “inactive”.

Regarding `CCCC1=CC2=C(CO1)C(=O)C(C)(OC(=O)c1c(C)cc(OC)cc1O)C(O)C2` (stereo not given), the Potency result was “inactive”.

As for `C=CC(C)(CC/C=C(\C)CC/C=C(\C)CC(O)/C=C(\C)C(=O)O)O[C@@H]1O[C@H](CO)[C@@H](O)[C@H](O)[C@H]1O[C@@H]1O[C@H](CO)[C@@H](O)[C@H](O)[C@H]1O` (stereo not given in full), the Potency result is “inactive”.

As for `CC1=C(CC(=O)O)c2cc(F)ccc2C1=Cc1ccc(S(C)(=O)=O)cc1`, the Potency entry was “inactive”.

As for `NC(=O)[C@H]1CCCCc2c1[nH]c1ccc(Cl)cc21`, the Potency result is “inactive”.

`C=C1CCC2C(C)(C)CC(=O)CC2(C)C1CCC(C)CCOC(C)=O` (stereo not given): the Potency entry is “inactive”.

Regarding `c1ccc(C(OC2CCN(CCCc3nn[nH]n3)CC2)c2ccccc2)cc1`, the Potency result is “inactive”.

Consider `O=C(O)C[C@H](O)C[C@H](O)/C=C/c1c(C2CC2)nc2ccccc2c1-c1ccc(F)cc1`, for which the Potency entry is “inactive”.

As for `CC[C@H](/C=C/[C@@H](C)[C@H]1CC[C@H]2[C@@H]3CC=C4C[C@@H](O)CC[C@]4(C)[C@H]3CC[C@]12C)C(C)C`, the activity, negative = inhibition is 1.22% [at 6.45 µM].

For `COc1ccc(/C=C/C(=O)O[C@@H]2[C@@H](OC(C)=O)[C@@H](OC(C)=O)[C@H](O[C@H]3[C@@H]4C=CO[C@@H](O[C@@H]5O[C@H](CO)[C@@H](O)[C@H](O)[C@H]5O)[C@@H]4[C@@]4(CO)O[C@@H]34)O[C@H]2C)cc1O`, the Potency result is “inactive”.

Turning to `C/C=C/C=C/C=C/C(=O)O[C@@H]1C=C(CO)C(O)(C(=O)O)[C@@]2(C)CCCC(C)(C)[C@H]12` (stereo not given in full), the Potency result is “inactive”.

For `CC[C@H]1OC(=O)C[C@@H](O)[C@H](C)[C@@H](O[C@@H]2O[C@H](C)[C@@H](O)[C@H](N(C)C)[C@H]2O)[C@@H](CCN2C[C@H](C)C[C@H](C)C2)C[C@@H](C)C(=O)/C=C/C(C)=C/[C@@H]1CO[C@@H]1O[C@H](C)[C@@H](O)[C@@H](OC)[C@H]1OC`, the Potency entry was “inactive”.

For `C[C@]1(OC(=O)/C=C/c2ccccc2)C[C@H](O)[C@]2(O)C=CO[C@@H](O[C@@H]3O[C@H](CO)[C@@H](O)[C@H](O)[C@H]3O)C12` (stereo not given in full), the Potency entry was “inactive”.

For the compound `C=CC1C(O[C@@H]2O[C@H](CO)[C@@H](O)[C@H](O)[C@H]2O)OC=C(C(=O)OC)C1CC(=O)O` (stereo not given in full), the Potency entry is “inactive”.

In the case of `O=C(O[C@@H]1O[C@H](CO)[C@@H](O)[C@H](O)[C@H]1O)c1c(O)cc(O)cc1/C=C/c1ccccc1`, the Potency entry is “inactive”.

As for `CN1C(=O)N[C@@H](Cc2c[nH]c3c(Cl)cccc23)C1=O`, the Potency result is “inactive”.

In the case of `C=C1C(OC(C)=O)C(=O)C2C(C)(C)C(OC(C)=O)CCC2(C)C1CC(OC(C)=O)/C(C)=C/COC(C)=O` (stereo not given), the Potency result was “inactive”.

For `Nc1ncnc2c1ncn2[C@H]1CCCO1`, the Potency entry is “inactive”.
